KLK7 zymogen act = proKLK7 (human) activation, primary screen. P49862. purified proKLK7, EDANS-DABCYL substrate fluorescence; 100% is mature enzyme control, 0% vehicle. activation, % at 7 µM. 370,000 compounds, 0.9% hits;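 active = activation above the mean of all tested compounds plus 3 SD, computed per campaign excluding outliers beyond control limits, cut at about 13% in these data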
GC-A act = GC-A (human) enzyme activation; P16066; activation, % at 10 µM; 370,000 compounds, 0.14% hits; HEK293 GC-A cells, cGMP TR-FRET, EC30 ANP; 0% at EC30 ANP, 100% saturating ANP; in the data active = activation above about 40%
NPR2 activator = GC-B (human) receptor activation; P20594; HEK293-GC-B cells, CNP EC30, cGMP TR-FRET; 0% at EC30 CNP, 100% saturating CNP; activation, % at 10 µM; 370,000 compounds, 0.11% hits; AID 1920062;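 active = activation at 10 µM reaching about 35% in either raw or pattern-adjusted values, limit read from the data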
HIF activator = HIF pathway transcriptional activation; U2OS HRE-luciferase reporter, luminescence; normalized: DMSO 0%, desferrioxamine 100%; 300,000 compounds, 0.32% hits; AID 1910; activation, % at 7.5 µM (by protocol);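 active = mean activation of at least 10% of the iron chelator positive control signal, with at least half of replicates also reaching 10%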
KLK7 act conf = proKLK7 activation, confirmation. shares compounds with KLK7 zymogen act. purified proKLK7, EDANS-DABCYL substrate fluorescence; scaled: vehicle 0, mature enzyme 100. activation, % at 7 µM. 3,200 compounds, 68% hits. AID 686949;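 active = activation, as change over the incubation, above the mean of all tested compounds plus 3 SD, cut at about 13% in these data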
EDANS-DABCYL int = fluorescence interference counter-screen for KLK7 activators; activation, % at 7 µM; shares compounds with KLK7 zymogen act; EDANS-DABCYL substrate fluorescence interference, no enzyme, 4 h; solvent 0%, active enzyme control 100%; 3,200 compounds, 80% hits; AID 686952;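 active = activation above the all-compound mean plus 3 SD, ignoring values outside control-based bounds, cut at about 4.8% in these data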;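 also: value is the 4 h activation minus the activation read at time zero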
An asterisk follows results filed as active; nt = no result shown. Compounds with a hit are over-represented: about 1.3% of the library has one in this group of screens.

SMILES | KLK7 zymogen act | GC-A act | NPR2 activator | HIF activator | KLK7 act conf | EDANS-DABCYL int
CN(C)CCCN1C(=O)c2cccc3cccc(c23)C1=O | 2 | 10 | 5 | 1 | nt | nt
CCCC[C@H](C(=O)N(C)c1ccccc1)[C@@H](O)c1ccc2ccccc2c1 | 1 | -15 | -15 | nt | nt | nt
CN(Cc1ccccc1)C(=O)OCc1cn(Cc2ccc(F)cc2F)nn1 | 0 | 5 | 6 | nt | nt | nt
CC1(C)Oc2ccc3ccc(=O)oc3c2C(/C=N/O)C1=O (stereo not given) | 27* | 3 | 1 | 0 | 17* | 18*
CC1CCCCN1Cc1c(O)ccc2c(=O)c(-c3ccc(Br)cc3)coc12 (stereo not given) | 11 | 6 | -2 | -6 | nt | nt
COc1ccccc1-c1coc2c(CN3CCN(C)CC3)c(O)ccc2c1=O | 80* | 3 | 1 | -1 | 73* | 73*
Cc1cc(NC(=O)c2ccc(NS(=O)(=O)c3ccc(C)c(C)c3)cc2)no1 | 1 | -8 | -1 | nt | nt | nt
CCCCC1OC2(C)OC(=N)C1(C#N)C(C#N)(C#N)C2c1ccccc1 (stereo not given) | 14* | -4 | -1 | nt | 47* | 50*
CC1CCCCC1NC(=O)CN1C(=O)c2cccc(N)c2C1=O (stereo not given) | 34* | 8 | 3 | 0 | 78* | 70*
COCCNC[C@@]12CO[C@H](c3ccc(Cl)cc3)N1[C@@H](c1ccc(Cl)cc1)SC2 | nt | -28 | -17 | nt | nt | nt
COc1ccc(/C=C2\CC3(OC(=O)C4CCCCC4)CCCN2C3)cc1 (stereo not given) | 0 | 5 | -4 | nt | nt | nt
COc1cccc(C(=O)N/N=C(/CCC(=O)O)c2ccccc2)c1 | -1 | 0 | 3 | 0 | nt | nt
CCCC(=O)N1CCC[C@]2(CC[C@H](CCC(=O)OCC)O2)C1 | 0 | 2 | 5 | nt | nt | nt
Clc1ccc(CN2CCN(N=Cc3cccc(OCc4ccccc4)c3)CC2)cc1 | 0 | 5 | -13 | nt | nt | nt
CN(CC(=O)Nc1cccc(F)c1)C(=O)/C=C/c1ccc(Br)s1 | 0 | -1 | -1 | 1 | nt | nt
O=C(c1cc(-c2ccc(Cl)cc2)nc2ccccc12)N1CCN(c2ncccn2)CC1 | -1 | 5 | 2 | nt | nt | nt
CC(COc1cccc(Br)c1)CN1CCC(C(O)(c2ccccc2)c2ccccc2)CC1 (stereo not given) | 0 | -13 | 3 | nt | nt | nt
COC(=O)c1ccc2nc(-c3ccccc3)c(Cc3cccc(F)c3)n2c1 | -3 | 21 | 31 | nt | nt | nt
CCCN1CCN(CCCNC(=S)Nc2ccc3nc(N4CCN(CC)CC4)cc(C)c3c2)CC1 | 5 | 3 | -6 | -24 | nt | nt
CCOC(=O)c1cnn2c(C)cc(-c3ccccc3)nc12 | 24* | 4 | 6 | 2 | 21* | 32*
CC(=O)c1sc(NC(=O)c2cccc(N3C(=O)CCC3=O)c2)nc1-c1ccccc1 | 0 | 32 | -6 | 0 | nt | nt
N#Cc1c(N)n(CCCN2CCOCC2)c2nc3ccccc3nc12 | 47* | 2 | -6 | nt | 68* | 79*
COc1ccc(C(=O)N/N=C/c2ccccc2OC(=O)c2ccccc2)cc1 | 1 | 1 | 2 | 6 | nt | nt
C=C(C)Cn1c2ccc(NC(=O)CCc3cccnc3)cc2c(=O)n1C | 21* | 3 | 1 | nt | 23* | 26*
O=C(O)c1cc(N=Cc2c(O)c3ccccc3oc2=O)ccc1O | 150* | 4 | 3 | 0 | 398* | 355*
SMILES | KLK7 zymogen act | GC-A act | NPR2 activator | HIF activator | KLK7 act conf | EDANS-DABCYL int
Cc1cccc(-c2nnc(SCC(=O)Nc3ccc(-c4nc5ccc(C)cc5s4)cc3)n2Cc2ccco2)c1 | 68* | 4 | -4 | nt | 62* | 92*
CCOC(=O)C(=O)N1CCC(C(=O)NC2CCCc3ccccc32)CC1 (stereo not given) | 0 | 4 | 3 | nt | nt | nt
O=C(NCCCN1CCOCC1)c1cc(-c2ccco2)nc2ccccc12 | 62* | 2 | 2 | nt | 18* | 30*
CC1=C(C(=O)Nc2ccccn2)C(c2cccnc2)n2nnnc2N1 (stereo not given) | 21* | -3 | 3 | 0 | 5 | 5.8*
CC1CN(c2nc3ccccn3c(=O)c2/C=C(\C#N)C(N)=O)CC(C)O1 (stereo not given) | 8 | 0 | -1 | 0 | nt | nt
O=S1(=O)C=CCN1Cc1cn(Cc2ccc(F)cc2)nn1 | 1 | -1 | -2 | nt | nt | nt
COc1ccc(OC)c(C2C(C#N)=C(N)Oc3c2c(C)nn3-c2cccc(Cl)c2)c1 (stereo not given) | 19* | -5 | 0 | 0 | 35* | 33*
O=C1N2Cc3ccccc3C2CS(=O)(=O)N1CCc1ccccc1 (stereo not given) | 1 | -5 | -5 | nt | nt | nt
COc1ccccc1-c1coc2c(CN(C)C)c(O)ccc2c1=O | 50* | 7 | -3 | 0 | 78* | 70*
CCOC(=O)[C@]12CCCCC/C=C\1N(CCc1ccc(Cl)cc1)C(=O)[C@H]2CC(=O)N1CCSCC1 | 0 | -8 | 1 | nt | nt | nt
C#CCn1c(=NC(=O)c2ccc(S(=O)(=O)N3CCCc4ccccc43)cc2)sc2cc(S(N)(=O)=O)ccc21 | 51* | -1 | -1 | -1 | 8 | 24*
Cc1ccc(C)n1-c1nccc(-c2ccco2)n1 | 81* | 4 | 1 | 1 | 113* | 127*
CC1=Nc2ccc(C)c3nc(C)cc(c23)N1c1ccc(C)cc1 | 70* | 11 | -7 | 0 | 2 | 0
CCCc1cc(=O)oc2c3c(cc(OCC(=O)NCCN4CCOCC4)c12)OC(C)(C)CC3 | 32* | -11 | -22 | 0 | -11 | -20
CCn1c(SCC(=O)Nc2ccc(-c3nc4ccc(C)cc4s3)cc2)nnc1-c1ccccc1 | nt | nt | nt | 4 | nt | nt
COc1ccc(NC(=O)CN2C(=O)c3cccc4cccc2c34)c(OC)c1 | 304* | 0 | -12 | 0 | 59* | 67*
CC(C)CN1C(=O)C[C@]2(C(=O)N(C)c3ccc(NC(=O)C(F)(F)F)cc32)C1c1ccccc1 (stereo not given in full) | 1 | -6 | -2 | nt | nt | nt
CCCn1c(-c2cccs2)nc2nc3ccccc3nc21 | 41* | 4 | 9 | 1 | -55 | -64
COC(=O)Cc1c(C)c2ccc(O)c(CN3CCCC(C)C3)c2oc1=O (stereo not given) | 53* | 5 | 5 | 0 | 76* | 75*
Cc1ccc(C)c(N(CC(=O)Nc2ccc(-c3nc4ccc(C)cc4s3)cc2)S(C)(=O)=O)c1 | 20* | 0 | -4 | 2 | -8 | -20
N#Cc1cc(C(=O)c2cc(F)ccc2O)cn(-c2nccs2)c1=O | 25* | 30 | 33 | -1 | 42* | 46*
CC(=O)Nc1ccc(S(=O)(=O)C(C#N)c2nc3ccccc3nc2NCCO)cc1 (stereo not given) | 64* | -1 | -7 | 0 | 66* | 73*
CCc1cc2c3c(c(=O)oc2cc1OC(C)C(=O)O)CCCC3 (stereo not given) | 5 | 1 | 1 | 1 | nt | nt

High-throughput results from PubChem.
